The supplement of paper PMC12067093, “Discovery and optimisation of a covalent ligand for TRIM25 and its application to targeted protein ubiquitination” (Chemical Science, 2025)
The full data set covers some 21,000 targets. This sample favours those with the largest changes.

Compound: CC1Cc2ccccc2N1C(=O)C1CCCN(C1)C(=O)CCl (mixture of isomers) [TRIM25 ligand 11 (diastereomer mixture)]
Experiment: probe-labelled cysteine peptide fold change vs DMSO (competition) (log2 fold change); higher = less target engagement (more negative = stronger competition)
Details: THP-1, incubation time: 4 h
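Also: competitive chemoproteomic profiling in live THP-1 cells with an iodoacetamide desthiobiotin (IA-DTB) probe, comparing probe-labelled peptide intensities in compound-treated cells against DMSO-treated controls.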

MYCBP2_O75592_4406+4413_NEEHCLPCLHGCDK (UniProt O75592)
probe-labelled cysteine peptide fold change (10 µM): -0.0669

METAP2_P50579_263_IIDCAFTVTFNPK (UniProt P50579)
probe-labelled cysteine peptide fold change (10 µM): 0.0495 | probe-labelled cysteine peptide fold change (50 µM): 0.114

LYST_Q99698_3649_LCYVQSLAGHK (UniProt Q99698)
probe-labelled cysteine peptide fold change (10 µM): 0.0365 | probe-labelled cysteine peptide fold change (50 µM): -0.124

MIA3_Q5JRA6_1513_AGLEDECK (UniProt Q5JRA6)
probe-labelled cysteine peptide fold change (10 µM): 0.0174

MTHFS_P49914_180_EQICLQVPVNENDMK (UniProt P49914)
probe-labelled cysteine peptide fold change (10 µM): -0.00999

MOGS_Q13724_137_HTCEQGDGVGPYGWEFHDGLSFGR (UniProt Q13724)
probe-labelled cysteine peptide fold change (10 µM): -0.0183 | probe-labelled cysteine peptide fold change (50 µM): -0.127

MLST8_Q9BVC4_107_WMYTGGEDCTAR (UniProt Q9BVC4)
probe-labelled cysteine peptide fold change (10 µM): 0.0109 | probe-labelled cysteine peptide fold change (50 µM): -0.0842

MRPL38_Q96DV4_290_QDQPIDFSEDARPSPCYQLAQR (UniProt Q96DV4)
probe-labelled cysteine peptide fold change (10 µM): -0.028

MTA3_Q9BTC8_109_CSVALLNETESVLSYLDK (UniProt Q9BTC8)
probe-labelled cysteine peptide fold change (10 µM): 0.851

MAN2C1_Q9NTJ4_29_FVSPLYFTDCNLR (UniProt Q9NTJ4)
probe-labelled cysteine peptide fold change (10 µM): 0.111

MYO9B_Q13459_152_QQADFDDLCNLPELTEGNLLK (UniProt Q13459)
probe-labelled cysteine peptide fold change (10 µM): -0.135 | probe-labelled cysteine peptide fold change (50 µM): -0.0276

NASP_P49321_568_LGEVSVESENYVQAVEEFQSCLNLQEQYLEAHDR (UniProt P49321)
probe-labelled cysteine peptide fold change (10 µM): -0.127 | probe-labelled cysteine peptide fold change (50 µM): 0.217

LYPLA2_O95372_213_TYPGVMHSSCPQEMAAVK (UniProt O95372)
probe-labelled cysteine peptide fold change (10 µM): 0.0451

MIF_P14174_81_LLCGLLAER (UniProt P14174)
probe-labelled cysteine peptide fold change (10 µM): -0.156 | probe-labelled cysteine peptide fold change (50 µM): -0.117

MTA2_O94776_209_ALDCSSSIR (UniProt O94776)
probe-labelled cysteine peptide fold change (10 µM): -0.025
